This is an account of results in publication PMC12864922, “TDP-43 directly inhibits mRNA accumulation in neurites through modulation of mRNA stability”.

The labels stand for the following.
B1: ENSMUSG00000058297.78|Spock2 (ssRNA)
RNA: GGGAGUUCUACAGUCCGACGAUCGCUUCGAUAUCCGCAUGCUACUCAGCCCAACACCUGGAAUCCCUGCCCUGCCUAAUCAGCCCUACCCCAUCCUGCCUUUCUUCCUUCCUCUUCUGAGGCCAGGGAGAGGGAGGGAGGGCAGGCAGCUGAAAGCUGAGCGUCCUCCCCAAAUUGGGCUGAUUUGAUAUGAAAGCCCCACCACGGUCUUGUGGUGAUGAGGCAGGACCUGUACACACAGCAAGGCUUACUAUCCGUCUCCUGACAUCCGAAGAGCUCGUCGCAGGUGUGUCUAAUGGCCCUUCUCUUGCGGUCGCACUAGUGUGGAAUUCUCGGGUGUCAAGG
B2: ENSMUSG00000031028.156|Tub|40:45;125:130 (ssRNA)
RNA: GGGAGUUCUACAGUCCGACGAUCGCUUCGAUAUCCGCAUGCUAAGCUCCCAUUAUUGCCAGCAUGCCAUGAUCAGUGAGGGCACACACCCAUGCUUAGGGGGAUGGCGCAGGGUGAGGGGAGCAGAGGAUAUUUUAGGGCCACAAGAGCUCAGAGGUAGCGGACCUCACACACGUUCACCAACAGCAAUGCUGAUCCCUGAGUAUAGGGCACAUGUCUCUUGGUUACCUCACUGGUUAAUGGCAGAGUUGAGAACCUCAAAUUCUUUUGUUCCUACUGUUGCCCAGAAACUAGACUCUCUGACCUCUUGCGGUCGCACUAGUGUGGAAUUCUCGGGUGUCAAGG
B3: ENSMUSG00000028439.157|Fam219a (ssRNA)
RNA: GGGAGUUCUACAGUCCGACGAUCGCUUCGAUAUCCGCAUGCUAUAGCUCAAAGUCCAGGAGCCAGGCUUCCAGAAAGGCUCUUCAAGAGCAAGCUUAAGGAAAUACAGUGAGCCAAGUGGCUGUAUGAUAUGGUAUGGUAUGGUAUGGUAUGGUAUGGUAUGGUAUGCACAUGUGUGUGCAUGUGUGUGUGCCUGUGUGUGUGCGUGUGCGUGUGUGUAUGUGUGUGCGUGUGUGUGUGUGUGUGUUGUACCCGAGUGUGUGUUGAGCCUAUCUGUCCAGGGAACCAGAUUGGUGUCCGAGAUCUCUUGCGGUCGCACUAGUGUGGAAUUCUCGGGUGUCAAGG
B4: ENSMUSG00000028439.156|Fam219a (ssRNA)
RNA: GGGAGUUCUACAGUCCGACGAUCGCUUCGAUAUCCGCAUGCUAUCACCCUAGCUCAAAGUCCAGGAGCCAGGCUUCCAGAAAGGCUCUUCAAGAGCAAGCUUAAGGAAAUACAGUGAGCCAAGUGGCUGUAUGAUAUGGUAUGGUAUGGUAUGGUAUGGUAUGGUAUGGUAUGCACAUGUGUGUGCAUGUGUGUGUGCCUGUGUGUGUGCGUGUGCGUGUGUGUAUGUGUGUGCGUGUGUGUGUGUGUGUGUUGUACCCGAGUGUGUGUUGAGCCUAUCUGUCCAGGGAACCAGAUUGGUGUCCUCUUGCGGUCGCACUAGUGUGGAAUUCUCGGGUGUCAAGG
B5: ENSMUSG00000061578.89|Ksr2 (ssRNA)
RNA: GGGAGUUCUACAGUCCGACGAUCGCUUCGAUAUCCGCAUGCUACAAACAUCUGAUUUUAGAGGUCCCAUUCCAAGAUGGAAGUCACCGGUUGCCGCUGAGCACACAAUUCUGAAGGACAGUAGGCAGUCCUGCAGGUCUUUUUUAGCACAGGGCCUCUCUGGGGACCAGUCCCUGGCCUUCACCCUUCUCCCAUUUUGUAAGAACACUGUUCUAACUCACCUCAUGCCCACGCUACCCUGGGCAACUGGAGAACACCAUAGCGUUUCAGCUGAUGUGACAUUUGGUGUGACCUUUACCAGUUCCUCUUGCGGUCGCACUAGUGUGGAAUUCUCGGGUGUCAAGG
B6: ENSMUSG00000090935.496|Synj2bp (ssRNA)
RNA: GGGAGUUCUACAGUCCGACGAUCGCUUCGAUAUCCGCAUGCUACUUCACAUAACUAAGCCAUUCAGUACUUUUUGAAACUGACUUAGUAACAGGAGUCAUUGUAAGCUCCAUAGAAGGCAAGACGCAUUCCACAUCUUGUCUUGACCAGCAGCACUCUGGAGGCCCAGUGUCUGCUACCCUUCUUGUAUCUGAUGGCAUGGGUAACAGCUCUGCCAUGGGCCUGCUUACUUCUAGUAUUCACCUCAGGGCUUGGAAAUUGGUUUUGAAAGGCUUUUAGACAUAGAAAGUAAAACUAAUGGCAACUCUUGCGGUCGCACUAGUGUGGAAUUCUCGGGUGUCAAGG
B7: ENSMUSG00000032194.286|Kank2 (ssRNA)
RNA: GGGAGUUCUACAGUCCGACGAUCGCUUCGAUAUCCGCAUGCUAGGAUGGGUGGACGGAUGAGUGUGGGGUGGGUGGAUGGAUAAAUGAGCAAUGGAUGAGAAACUGGGUUGGCUGGUGGGUAGAUGUCAUGAUGGAGUCUUUGCACGUGUAUGAAACAGAAAACCAAACUUCAGGACAGACAGCUGCUGGUGUCUCUGGAUGCUCACAGCCUAGGGCACAUUUGAAAGGUCGUGCUCUGAGCUGAGCCCUGAGUUCCAGCCUUGUAGCCAGCAAGGGAGUUUAUUUAAGGUUCUGGAAGCAUCCUCUUGCGGUCGCACUAGUGUGGAAUUCUCGGGUGUCAAGG
B8: ENSMUSG00000058297.7|Spock2|209:213;217:230;239:250 (ssRNA)
RNA: GGGAGUUCUACAGUCCGACGAUCGCUUCGAUAUCCGCAUGCUAGGAGGAGGCCGAGGAGGAGGAGGGUGAGGCGGGUGAGGCAGAUGAUGGAGGCUACAUCUGGUAGAUAGCCCUCGACGGCCUCGGCAGGCCAGGGUGCCGACGGCCAGAAAGACAGGCCAGAAGAGACCUGGACAACAGCAGGCAACUUAGCAAAUGGAUCCGGAAGUCAGUGCGGAGGACCCUGGCUCCAGUGGGGGAGGACUGGGGACACACGCUACACACAUACACACAUAUGAGAACACACACAUACAUGUGAGAUGCUCUUGCGGUCGCACUAGUGUGGAAUUCUCGGGUGUCAAGG

Over roughly 9,900 sequences, “r (bound/input frequency ratio)” has its median near 0.7; the highest 2% begin near 6.5. The entries come from a sample that favours the highest values as a whole.

Sequence of TDP-43 (Q13148 whole entry): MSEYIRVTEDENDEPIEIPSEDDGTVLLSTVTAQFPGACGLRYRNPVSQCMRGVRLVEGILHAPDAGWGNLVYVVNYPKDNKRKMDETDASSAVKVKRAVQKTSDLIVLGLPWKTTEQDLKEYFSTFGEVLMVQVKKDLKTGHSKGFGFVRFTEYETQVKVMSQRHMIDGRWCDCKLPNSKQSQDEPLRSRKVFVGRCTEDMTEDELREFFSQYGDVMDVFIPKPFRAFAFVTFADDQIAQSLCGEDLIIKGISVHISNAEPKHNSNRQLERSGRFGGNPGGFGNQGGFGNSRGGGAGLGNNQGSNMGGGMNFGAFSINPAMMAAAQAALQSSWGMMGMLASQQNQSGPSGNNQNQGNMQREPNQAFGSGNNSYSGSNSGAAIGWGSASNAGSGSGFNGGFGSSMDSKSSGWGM

The target in the experiment is TDP-43 (Homo sapiens, UniProt Q13148 1-414). The experiment in a line: RNA Bind-n-Seq with designed 260-mer pool; 25 mM Tris-HCl, 150 mM KCl, 3 mM MgCl2, BSA (printed 500 mg/mL), 20 units/mL SUPERase IN; pH not stated; 500 nM RNA pool, 1 h, 4 C; TDP-43 5, 50, 500 nM; high values mean tight binding. The settings on record: protein: recombinant; tags: SBP (GST cleaved off with PreScission; pGEX-GST-SBP). In short, it runs like this:
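The incubation lasted 1 h at 4 °C and used 500 nM of an in vitro-transcribed 260-nt 3′ UTR oligo pool with recombinant SBP-tagged TDP-43 at 5, 50 or 500 nM immobilized on streptavidin beads. It took place in 25 mM Tris-HCl, 150 mM KCl, 3 mM MgCl2, BSA and SUPERase IN. Bound RNA was washed, eluted with biotin, converted to cDNA, PCR-amplified and sequenced to give R, each oligo's normalized abundance in the bound sample divided by that in input. Two independent protein batches provided the duplicates.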
Take B1: the binding signal was 0.631 R (bound/input frequency ratio).

Consider B2, for which the binding signal was 0.266 R (bound/input frequency ratio).

As to B3, the binding signal was 7.39 R (bound/input frequency ratio).

For the molecule B4, the binding signal was 6.74 R (bound/input frequency ratio).

Consider B5, for which the binding signal is 0.288 R (bound/input frequency ratio).

Regarding B6, the binding signal is 0.243 R (bound/input frequency ratio).

On to B7, for which the binding signal was 5.11 R (bound/input frequency ratio).

Consider B8, for which the binding signal was 2.55 R (bound/input frequency ratio).
